Bioassay records as filed in PubChem.
This is one part of a sample in which hits are shown more often than they occur.
DT40 TDP1 CPT: DT40-hTDP1 cell growth loss with CPT; 420,000 compounds, 12% hits; chicken DT40 Tdp1-/-;hTDP1 cells + 20 nM CPT, ATP luminescence, 48 h; Potency, µM (series often up to 46.2 µM), inactives show at the top dose activity change, negative = growth inhibition, actives largely listed as inhibitors; AID 686979; further: potency means the concentration at half of the fitted maximal effect; nearly all actives have a fitted effect of over 55% in size
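Chicken DT40 Tdp1-/- cells stably complemented with human TDP1 were seeded at 400 cells/well in medium containing 20 nM camptothecin, exposed to pin-transferred compounds, and grown at 37 °C for at least 48 hr. Viability was read as ATP luminescence.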
HT1080 IDH1KD tx: kills HT-1080 cells with IDH1 knockdown. HT-1080 IDH1 knockdown viability, ATP luminescence, 48 h. Potency, µM (titrated, usually from 46.1 µM), inactives show top-dose activity, negative = toxicity, hits mostly cytotoxic. 360,000 compounds, 2% hits. AID 686971;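 further: potency means the concentration at half of the fitted maximal effect; 0% = DMSO wells and -100% = cell-free medium wells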
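After a 2 h attachment period, IDH1KD HT-1080 cells took pin-transferred compound for 48 h at 37 °C; ATP-based luminescence after 10 min room-temperature reagent incubation reported viability.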
HT1080NT lethal: kills 2HG-producing HT-1080-NT fibrosarcoma cells; HT-1080-NT fibrosarcoma viability, CellTiter-Glo ATP luminescence, 48 h; Potency, µM (series often up to 46.1 µM), for inactives: top-dose activity, negative = less viability, most hits filed as cytotoxic; 360,000 compounds, 1.6% hits; AID 686970;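 further: NT is the 2HG producing partner of a matched IDH1 knockdown line; potency means the concentration at half of the fitted maximal effect; 0% = DMSO-treated cells and -100% = media-only wells without cells; nearly all actives have a fitted effect of over 55% in size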
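Fibrosarcoma NT cells, 750 per well in 5% FBS RPMI, were exposed to compound for 48 hours. Viability: CellTiter-Glo luminescence.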
12-LOX inh: ALOX12 (human) lipoxygenase inhibition | P18054 | purified 12hLO, xylenol orange hydroperoxide absorbance | Potency, µM (series often up to 108 µM), inactives show top-dose activity change, negative = inhibition, usual class: inhibitors | 580,000 compounds, 1.1% hits | AID 1671190; further: potency means the concentration at half of the fitted maximal effect
Target sequence (P18054 whole entry, looked up): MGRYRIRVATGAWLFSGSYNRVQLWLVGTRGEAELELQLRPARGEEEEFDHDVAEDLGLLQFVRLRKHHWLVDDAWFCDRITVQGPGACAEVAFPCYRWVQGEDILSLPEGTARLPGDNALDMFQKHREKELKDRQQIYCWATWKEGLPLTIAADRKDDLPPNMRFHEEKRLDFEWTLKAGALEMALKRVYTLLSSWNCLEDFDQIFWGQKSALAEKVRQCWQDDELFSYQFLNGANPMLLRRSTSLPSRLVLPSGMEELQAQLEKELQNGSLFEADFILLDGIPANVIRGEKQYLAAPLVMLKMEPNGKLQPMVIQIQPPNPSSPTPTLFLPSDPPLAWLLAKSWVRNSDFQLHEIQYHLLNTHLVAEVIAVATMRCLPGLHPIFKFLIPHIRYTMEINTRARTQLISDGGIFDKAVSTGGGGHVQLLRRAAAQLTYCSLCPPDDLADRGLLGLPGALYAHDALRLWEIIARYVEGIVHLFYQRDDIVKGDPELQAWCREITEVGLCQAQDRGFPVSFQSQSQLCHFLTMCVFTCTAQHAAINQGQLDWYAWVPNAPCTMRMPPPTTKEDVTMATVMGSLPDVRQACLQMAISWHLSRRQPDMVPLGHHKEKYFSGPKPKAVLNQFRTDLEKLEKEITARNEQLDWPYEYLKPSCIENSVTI
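Purified human 12hLO at 150 nM in 25 mM Hepes, 0.01% Triton X-100, pH 7.0, preincubated 15 min at room temperature with compound. Reaction started with 40 uM arachidonic acid, 30 min at room temperature. Hydroperoxide measured by Fe-xylenol orange, 573/405 nm absorbance ratio.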
IL-1B inflam inh: inhibitors of inflammasome signaling (IL-1 beta secretion); AID 743279; 360,000 compounds, 4.7% hits; THP-1 LPS/ATP IL-1B secretion, AlphaLISA, 16 h; stronger effect = lower value; activity change, % at 57.5 µM; in the data active means activity change below about -50%; inconclusive means mostly about -30% to -49%
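Secreted IL-1B measured by AlphaLISA bead assay after 16 h compound exposure of THP-1 cells; compounds (final up to 57.5 uM) added 1 h before LPS (250 ng/mL) and ATP (1.25 mM) stimulation; lower signal means less secretion.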
DT40 TDP1 no CPT: qHTS for Inhibitors of human tyrosyl-DNA phosphodiesterase 1 (TDP1): qHTS in cells in absence of CPT. AID 686978, 2013. Potency, µM (titrated, usually from 46.2 µM), inactives show at the top dose activity change, negative = growth inhibition, hits mostly inhibitors. 420,000 compounds, 15% hits. DT40 Tdp1-/- hTDP1 cells, no CPT, ATP luminescence, 48 h; further: potency means the concentration at half of the fitted maximal effect; nearly all actives have a fitted effect of over 55% in size
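No-CPT arm: Tdp1-/-;hTDP1 DT40 cells (400/well) plus compounds, incubated ≥48 hr at 37 °C. Readout CellTiter-Glo luminescence.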
* = called active by the depositor; ? = inconclusive; nt = no result shown; [ ] = another dose, or the depositor's remark. Unless noted, the call rests on the fitted dose curve; in most records, active means well fitted curve in the direction sought with a large enough effect; inconclusive means small, poorly fitted or top-dose-only effect, or another doubt; inactive means no such curve, though single readings can be large; an effect the other way counts as inactive or inconclusive. Unless noted, on the % scale 0 is the no-effect control and ±100 the full control effect.

SMILES	DT40 TDP1 CPT	HT1080 IDH1KD tx	HT1080NT lethal	12-LOX inh	IL-1B inflam inh	DT40 TDP1 no CPT
O=C(Nc1oc2ccccc2c(=O)c1-c1ccc(F)cc1)c1cccc([N+](=O)[O-])c1	nt	nt	nt	2%	nt	nt
N#Cc1cccc(OCC(=O)c2ccc3ccccc3c2)c1	nt	nt	nt	12%	nt	nt
CC1CCCN(CCCNC(=O)c2cc3c(Cl)nc4ccccc4c3s2)C1 (centres undefined)	10µM*	23µM*	?	-9%	nt	7.3µM*
Cc1ccc(NC(=O)C2CCCN(S(=O)(=O)c3cccc4nsnc34)C2)cc1C (centres undefined)	?	nt	nt	-17%	nt	18µM*
CCn1nc(-c2ccc(C)c(S(=O)(=O)N3CCCC3)c2)c2c(c1=O)CCCC2	nt	nt	nt	17%	nt	nt
CCc1nnc(CN2CCC(c3nc4ccccc4s3)CC2)o1	nt	nt	nt	110%	nt	nt
O=C1/C(=C/c2cccc([N+](=O)[O-])c2)CCOc2ccc(F)cc21	nt	nt	nt	-15%	nt	nt
COc1ccc(CNC(=O)CSc2c3c(nc4ccc(Cl)cc24)CCCC3)cc1	?	nt	nt	-34%	nt	?
CCCCn1nnnc1C(c1cccs1)N1CCN(C/C=C/c2ccccc2)CC1 (centres undefined)	21µM*	?	?	?	0	23µM*
COc1cc(CNc2ccc3[nH]c(=O)[nH]c3c2)cc(Cl)c1OCc1ccccc1F	12µM*	nt	nt	-13%	nt	8.2µM*
O=C(Cn1c(=O)ccc2cc(S(=O)(=O)N3CCCC3)ccc21)NCc1ccc(Cl)cc1	?	nt	nt	-13%	nt	?
CCc1sc(C(=O)NCc2cccnc2)cc1C	nt	nt	nt	-17%	nt	nt
Cc1cc2ccccc2n1-c1ccc(C(=O)N2CCC(C(=O)NCc3ccc(F)cc3)CC2)s1	21µM*	nt	nt	-1%	nt	16µM*
CCOC(=O)N1CCN(C(=O)c2ccc3c(c2)N(Cc2cccc(Cl)c2)C(=O)c2ccccc2S3=O)CC1 (centres undefined)	16µM*	-23%	-8%	-5%	-23	26µM*
CC(C)NC1CCC(Nc2ccnc3cc(Cl)ccc23)CC1 (centres undefined)	6.5µM*	?	-9%	?	-93*	9.2µM*
CCc1nc2c(OCc3ccccc3)cccn2c1N(C)C(C)=O	-2%	28%	?	1%	1	-2%
O=C1C(Cc2ccccc2)Nc2ncnc(N3CCN(c4ccccc4)CC3)c2N1Cc1ccccc1 (centres undefined)	?	0%	-30%	2%	-59*	18µM*
Cc1cccc(N2CCN(C(=O)c3ccccc3NC(=O)C3CC=CCC3C(=O)O)CC2)c1 (centres undefined)	?	6%[9.24 µM]	13%	0%	28	5.8µM*
Cc1ccsc1/C=N/n1c(-c2cc(-c3ccccc3)n[nH]2)n[nH]c1=S	?	-3%	-4%	?	19	?
CC(C)Cc1nn2c(=O)cc(CSc3nnc(-c4ccccc4F)o3)nc2s1	nt	nt	nt	13%	nt	nt
CN(C)C[C@@H]1CN(Cc2ccncc2)C[C@H]1NC(=O)c1ccc(Cl)cc1	nt	nt	nt	38%	nt	nt
Cc1ccc(S(=O)(=O)N2CCCCC2CCNC(=O)C(=O)NCc2cccnc2)cc1 (centres undefined)	21µM*	?	?	4%	8	18µM*
COCc1noc([C@@H]2CN(S(=O)(=O)Cc3ccccc3F)C[C@H]2C(N)=O)n1	nt	nt	nt	58%	nt	nt
O=C(CONS(=O)(=O)c1ccc(Cl)cc1)NCCNc1ncc(C(F)(F)F)cc1Cl	2%	?	?	?	-55*	?
Cc1[nH]n2c(=O)cc(C(C)(C)C)nc2c1-c1ccccc1	4.6µM*	?	-26%	-1%	34	5.2µM*
SMILES	DT40 TDP1 CPT	HT1080 IDH1KD tx	HT1080NT lethal	12-LOX inh	IL-1B inflam inh	DT40 TDP1 no CPT
CCn1c(C)nc([N+](=O)[O-])c1C(=O)O	3%	?	12%	?	27	8%
COCCNC(=S)N/N=C(\C)c1cccc(C(F)(F)F)c1	?	19%	20%	?	-9	21µM*
COc1ccc(OC)c(NC(=O)C2(C)CCN2C(=O)Cc2ccc(Cl)cc2Cl)c1 (centres undefined)	21µM*	3%	-19%	14%	-1	18µM*
COc1ccc2oc(=O)c(-c3nnc(NCc4ccco4)s3)cc2c1	5.8µM*	?	-21%	0%	-27	3.7µM*
C=CCC[C@@H](Cc1ccc(F)cc1)C(=O)OC[C@H](C)NC(=O)[C@H](CC=C)CC(=O)N(CCO)Cc1ccccc1	18µM*	-1%	-8%	1%	?	?
COc1ccc2nc(Nc3nc(C)cc(C)n3)nc(C)c2c1	nt	nt	nt	47%	nt	nt
C[C@H](O)C#Cc1cnc2c(c1)C(=O)N([C@H](C)CO)C[C@@H](C)[C@@H](CN(C)Cc1ccc(-c3ccccc3)cc1)O2	?	-15%	?	?	-108*	1.3µM*
CC(C)(C)OC(=O)N1CCC(c2c(C(=O)NCCc3ccccc3)cnn2-c2ccc(F)cc2F)CC1	21µM*	nt	nt	0%	nt	18µM*
COC(=O)CNC(=O)C(C)(C)c1cccc(C(F)(F)F)c1	nt	nt	nt	-14%	nt	nt
COC(=O)CNC(=O)C1CCN(c2ncnc3sc4c(c23)CCCC4)CC1	nt	nt	nt	9%	nt	nt
Cc1ccc(-n2ncc(C(=O)N3CCN(c4cccc(C)c4C)CC3)c2C2CCNCC2)c(C)c1	8.2µM*	nt	nt	1%	nt	16µM*
Cc1ccc(-n2ccnc(SCC(=O)NCCc3ccccc3)c2=O)cc1F	?	12%	17%	?	-25	15µM*
COc1ccc(NC(=O)C2CCCN2S(=O)(=O)c2cccs2)c([N+](=O)[O-])c1 (centres undefined)	21µM*	-14%	-5%	-1%	-12	10µM*
COc1cccc(C(=O)Nc2ccc(-n3nncc3C(C)(C)C)cc2)c1	?	-15%	6%	13%	15	21µM*
Cc1nc(C)c(C(=O)N2CCCC(Cc3noc(-c4cnccn4)n3)C2)s1 (centres undefined)	nt	nt	nt	15%	nt	nt
O=C(CCNC(=O)N1CCN(C(=O)c2cc3ccccc3[nH]2)CC1)NC1CC1	nt	nt	nt	9%	nt	nt
COc1ccc(C(CCN2CCOCC2)c2c(OC)cc(OC)c3ccc(=O)oc23)cc1 (centres undefined)	?	0%	-1%	-13%	-3	21µM*
COc1cc(O)c(C(=O)c2ccccc2)cc1S(=O)(=O)O	1%	nt	nt	?	nt	5%
CCCc1[nH]nc2c1C(c1ccc(O)c(OC)c1)C(C#N)=C(N)O2 (centres undefined)	-16%	-3%	1%	0%	-67*	-25%
